Shown are actives, neighbours in structure and some others; about 1.7% of the full set was active somewhere.
NOD2 RIPK2 PPI = blocks binding of human NOD2 to RIPK2. 0.38% of 360,000 active. inhibition, % at 4.98 µM. CHO BLA complementation NOD2-RIPK2, CCF4 ratio. O43353; in the data active = inhibition above about 21%
ABCB6 inh 2 = human ABCB6 transporter inhibition; AID 602162; Q9NP58; K562-ABCB6 porphyrin accumulation, flow cytometry, 1 h; stronger effect = lower value; fluorescence ratio to DMSO, % at 10 µM; 0.19% of 360,000 active;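 active = fluorescence ratio to DMSO below 75%, the collection mean minus 3 SD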;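 also: signal is porphyrin accumulated inside mitochondria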
TLR4 MyD88 comp = TLR4-MyD88 interaction inhibition in cells; HeLa CL3-4 TLR4/MyD88 BLA complementation, FRET ratio; O00206+Q99836; 0.18% of 200,000 active; inhibition, % at 8.4 µM; in the data active = inhibition above about 25%
Myeloid diff 2 = compounds promoting myeloid differentiation. ER-HoxA9 myeloid progenitors, lysozyme-GFP differentiation, flow cytometry. calls only at 10 µM. 1% of 360,000 active. AID 624256;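 active = normalized GFP-positive differentiation at or above the plate's own cutoff, the solvent-only control mean plus 3 SD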;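 also: cells exposed to compound for four days before flow analysis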
TLR9-MyD88 block = inhibitors of human TLR9-MyD88 binding | Q9NR96+Q99836 | CHO BLA complementation TLR9-MyD88, CCF4 FRET ratio | inhibition, % at 4.98 µM | 0.21% of 340,000 active;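 active = inhibition above the mean over all tested compounds plus 3 SD, cut at about 21% in these data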
ABCB6 inh CP1 = blocks the human ABCB6 transporter; shares compounds with ABCB6 inh 2; K562-ABCB6 porphyrin accumulation, flow cytometry, 1 h; stronger effect = lower value; ratio response (% of DMSO), % at 10 µM; 700 tested, under 10 active; AID 602430;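 active = repeat-averaged ratio response below 75% of DMSO, the collection mean minus 3 SD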;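 also: median porphyrin fluorescence at 575 nm with 488 nm excitation from mitochondria; lower ratio means less porphyrin signal so ABCB6 inhibition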
Large screens that a line does not name were inactive (follow-up assays come after a bar, where shown).

CC(C)c1ccc(CC(=O)N2CCC2(C)C(=O)NS(=O)(=O)c2ccc(F)cc2F)cc1 (centres undefined)	none (no result: TLR4 MyD88 comp, TLR9-MyD88 block) | ABCB6 inh CP1 inactive
CCCCc1ccc(S(=O)(=O)NC(=O)C2(C)CCN2C(=O)Cc2ccccc2)cc1 (centres undefined)	none (no result: TLR4 MyD88 comp, TLR9-MyD88 block) | ABCB6 inh CP1 inactive
CCOc1ccc(NC(=O)c2sc3nc4n(c(=O)c3c2C)CCC4)cc1	none (no result: TLR4 MyD88 comp) | ABCB6 inh CP1 inactive
CC1(C(=O)NS(=O)(=O)c2ccc(F)cc2F)CCN1C(=O)Cc1cccc2ccccc12 (centres undefined)	none (no result: TLR4 MyD88 comp, TLR9-MyD88 block) | ABCB6 inh CP1 inactive
O=C(NCc1n[nH]c(=S)n1-c1cccc(Cl)c1)c1ccc(S(=O)(=O)N2CCCC2)cc1	ABCB6 inh 2 33.0 | ABCB6 inh CP1 inactive
Cc1ccccc1OCC(=O)Nc1ccc(N2CCOCC2)cc1N1CCOCC1	none (no result: TLR4 MyD88 comp)
COc1ccccc1C1CCN(Cc2c(C)[nH]c3ccccc23)CC1	ABCB6 inh 2 26.0 (no result: TLR4 MyD88 comp) | ABCB6 inh CP1 inactive
CCCS(=O)(=O)NC(=O)C1(C)CCN(C(=O)c2ccc(C(F)(F)F)cc2)C1 (centres undefined)	ABCB6 inh 2 70.0 (no result: TLR4 MyD88 comp, TLR9-MyD88 block) | ABCB6 inh CP1 inactive
Cc1ccc(S(=O)(=O)NC2CC2)cc1	none (no result: TLR4 MyD88 comp)
CCOC(=O)C1=C(C)NC(C)=C(C(=O)OCC)C1C(=O)OCC(=O)N(C)Cc1ccccc1	ABCB6 inh 2 74.0 (no result: TLR4 MyD88 comp) | ABCB6 inh CP1 inactive
COc1ccc(CNC(=O)CSc2nc3ccc(C)cc3[nH]2)cc1OC	none (no result: TLR4 MyD88 comp)
COc1ccc(OC)c(NC(=O)C2CC(=O)N(CCc3ccc(F)cc3)C2)c1 (centres undefined)	ABCB6 inh 2 48.0 (no result: TLR4 MyD88 comp) | ABCB6 inh CP1 inactive
CCOC(=O)N1CCN(S(=O)(=O)N2CCCC(C(=O)NCCCN3CCCCC3)C2)CC1 (centres undefined)	none (no result: TLR4 MyD88 comp)
COc1cccc(CN(CC(=O)NCC2CCCO2)C(=O)CCC(=O)Nc2cc(C)on2)c1 (centres undefined)	ABCB6 inh 2 73.0 | ABCB6 inh CP1 inactive
COc1ccccc1Oc1ncnc2c1oc1ccccc12	ABCB6 inh 2 69.0 | ABCB6 inh CP1 inactive
COc1cc(-c2nnc(CSc3nnc(Nc4ccc(C(C)C)cc4)s3)o2)cc(OC)c1OC	ABCB6 inh 2 74.0, Myeloid diff 2 inconclusive | ABCB6 inh CP1 inactive
O=[N+]([O-])c1ccc(OCCn2cncn2)cc1	ABCB6 inh 2 63.0 (no result: TLR4 MyD88 comp) | ABCB6 inh CP1 inactive
COCCN(C(=O)COC(=O)CSc1ccccc1)c1c(N)n(Cc2ccccc2)c(=O)[nH]c1=O	none (no result: TLR4 MyD88 comp)
S=C(c1ccccc1)N1CCN(c2ccccc2)CC1	none (no result: TLR4 MyD88 comp)
CCOC(=O)c1sc2nc(C)cc(-c3ccccc3)c2c1N	ABCB6 inh 2 71.0 | ABCB6 inh CP1 inactive
O=C(CCCCCNc1nc(=S)[nH]c2ccccc12)N1CCN(c2ccccn2)CC1	ABCB6 inh 2 74.0 | ABCB6 inh CP1 inactive
Cc1ccc(C2C(C#N)=C(N)SC(N)=C2C#N)cc1	none
Cc1c(C(=O)Nc2ccccc2F)sc2nc3n(c(=O)c12)CCC3	none (no result: TLR4 MyD88 comp) | ABCB6 inh CP1 inactive
COc1ccccc1N1CCN(C(=O)COc2cc(C)ccc2C)CC1	none
COc1cc(OC)cc(C2=Cc3ccccc3C(CC(C)=O)N2c2ccc(-c3cncnc3)cc2)c1 (centres undefined)	none (no result: TLR4 MyD88 comp, TLR9-MyD88 block)
CC(=O)c1c(O)c(C)c(-c2ccccc2)n(-c2ccccc2)c1=O	none
CCC(C)NC(=O)CN1C(=O)c2cccc3cccc1c23 (centres undefined)	none (no result: TLR4 MyD88 comp)
COc1ccccc1-c1nnc(SC/C(O)=C(\C#N)c2nc3ccccc3[nH]2)n1C1CCCCC1	ABCB6 inh 2 71.0 | ABCB6 inh CP1 inactive
Cc1cc(NC(=O)CSc2nnc(N)s2)c([N+](=O)[O-])cc1C	none
CCn1cc(C2CC(=O)NC2=O)c2ccccc21 (centres undefined)	none (no result: TLR4 MyD88 comp)
Cc1noc(C)c1NC(=O)N(C)C[C@H]1OCc2cnnn2CCCC(=O)N([C@@H](C)CO)C[C@H]1C	none (no result: TLR4 MyD88 comp)
Cn1nc(C(F)(F)F)c(-c2cccc(C(F)(F)F)c2)c1NC(=O)Nc1ccc(F)cc1	ABCB6 inh 2 11.0 (no result: TLR4 MyD88 comp, TLR9-MyD88 block) | ABCB6 inh CP1 inactive
Cn1nc(-c2ccccc2)c(CO)c1Oc1ccc(F)cc1	ABCB6 inh 2 69.0 | ABCB6 inh CP1 inactive
COc1cc(/C=N/NC(=O)C(=O)NCc2ccco2)cc(Br)c1O	none (no result: TLR4 MyD88 comp)
CC(C)(C)C1CCc2onc(C(=O)Nc3cccc(O)c3)c2C1 (centres undefined)	none (no result: Myeloid diff 2)
